In PubChem BioAssay:
Several values for one entry are separate records, joined by “and”; a condition that tells them apart may be missing. Equal values may be shown once. Activity calls are given as the source filed them. Unless noted, how the calls were made is not given here.

Experiments:
[1] = test system: Wnt5a (protein binding on small-molecule microarray); assay: Wnt5a binders on small-molecule microarray, primary screen, biophysical, 635/667 nm fluorescence (AID 1142); conditions: 635 nm fluorescence, higher = more signal;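 further: fluorescence read at 667 nm with signal to noise per printed feature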
[2] = cell viability in Huh7 cells, primary screen, cytotoxicity control for HCV replication inhibitor project, CellTiter-Glo luminescence, basal, 48 h (AID 1143); conditions: Huh7 HCV replicon, higher = more signal, called active from +8 up or from −8 down;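 further: Huh7 hepatoma cells carrying a hepatitis C replication reporter with no stimulus; test concentration not given here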
[3] = P. aeruginosa biofilm formation inhibitors, primary screen, PAO1 strain, BacTiter-Glo luminescence, LB-PBS (AID 1144); conditions: 12 h, higher = more signal
[4] = CREB reporter modulators without forskolin, primary screen, cell-based, PC12, CRE-LacZ reporter, unstimulated (AID 1145); conditions: no forskolin, luminescence, 4.5 h, higher = more signal, called active from +8 up or from −8 down
[5] = CREB reporter modulators under forskolin, primary screen, cell-based, PC12, CRE-LacZ reporter, forskolin-stimulated (AID 1146); conditions: luminescence, 4.5 h, higher = more signal, called active from +8 up or from −8 down;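 further: PC12 cells with 6xCRE LacZ reporter stimulated by forskolin 10 µM; beta-galactosidase reporter signal reflecting CREB driven transcription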
[6] = biological target: Streptavidin (Streptomyces avidinii) (UniProt P22629); assay: streptavidin binders on small-molecule microarray, primary screen, artefact control for SMM compound annotation, biophysical, 635/667 nm fluorescence (AID 1147); conditions: streptavidin binding, higher = more signal;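 further: signal reflects streptavidin binding to arrayed compounds as a control protein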
Chain of Streptavidin (Streptomyces avidinii) (P22629 whole entry, looked up): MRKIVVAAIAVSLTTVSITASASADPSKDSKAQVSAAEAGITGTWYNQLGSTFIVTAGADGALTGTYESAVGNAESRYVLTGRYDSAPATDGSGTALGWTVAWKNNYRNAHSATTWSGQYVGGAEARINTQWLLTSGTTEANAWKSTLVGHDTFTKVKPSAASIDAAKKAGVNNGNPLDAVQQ

[7] = small-molecule binders of probe aInhba, primary screen, biochemical, small-molecule microarray, 635/667 nm fluorescence (AID 1148); conditions: higher = more signal;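 further: score merges 667nm spot fluorescence with signal-to-noise for antibody binding to printed compounds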
Torsin-1A (Homo sapiens) [8] = biological target: Torsin-1A (Homo sapiens) (UniProt O14656); assay: torsin A binders from cell lysate, primary screen, small-molecule microarray, wild-type, 635/667 nm (AID 1149); conditions: COS7 hTOR1A-WT lysate, 635 nm fluorescence, higher = more signal
Chain of Torsin-1A (Homo sapiens) (O14656 whole entry, looked up): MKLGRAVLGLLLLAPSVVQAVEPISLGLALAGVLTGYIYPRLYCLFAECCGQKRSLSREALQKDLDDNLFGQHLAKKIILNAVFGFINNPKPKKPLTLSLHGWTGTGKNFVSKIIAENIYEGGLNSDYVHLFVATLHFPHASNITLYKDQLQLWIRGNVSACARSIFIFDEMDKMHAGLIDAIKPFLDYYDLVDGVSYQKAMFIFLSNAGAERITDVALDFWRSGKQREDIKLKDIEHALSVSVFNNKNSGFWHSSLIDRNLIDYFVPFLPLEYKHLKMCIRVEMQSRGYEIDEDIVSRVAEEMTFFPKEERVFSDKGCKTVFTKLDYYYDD

Torsin-1A (Homo sapiens) [9] = biological target: Torsin-1A (Homo sapiens) (UniProt O14656); assay: small-molecule binders of mutant TOR1A in lysate, primary screen, cell lysate, small-molecule microarray, COS7 lysate, 635/667 nm fluorescence (AID 1150); conditions: COS7 hTOR1A mutant lysate, 635 nm fluorescence, higher = more signal;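 further: score pools 667 nm emission and signal to noise measuring lysate protein binding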
[10] = test system: Sonic hedgehog protein (Shh); assay: small-molecule binders of Shh protein, primary screen, biochemical, small-molecule microarray, 635/667 nm fluorescence (AID 1151); conditions: small-molecule microarray binding, 635 nm fluorescence; higher = more signal;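 further: Shh protein binding to compounds spotted on small-molecule microarray slides; score combines spot fluorescence intensity with signal-to-noise across triplicate slides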
[11] = E. coli DRC41 culture turbidity changes, primary screen, E. coli filamentation inducer project, strain DRC41, OD650, 48 h (AID 1152);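 further: E. coli MC1000 strain DRC41 lacking acrAB efflux pump and sulA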; conditions: E. coli DRC41 (acrAB sulA), higher = more signal, called active from +8 up or from −8 down
[12] = small-molecule binders of probe aLefty1, primary screen, biochemical, small-molecule microarray, 635/667 nm fluorescence (AID 1153); conditions: higher = more signal;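 further: score merges spot fluorescence with signal-to-noise ratio from the scanned slide images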
[13] = PSAC antagonists in infected red cells, primary screen, cell-based, P. falciparum Indochina, OD700, 1 h (AID 1154); conditions: P. falciparum Indochina infected RBC osmotic lysis, higher = more signal, called active from +8 up or from −8 down
[14] = PSAC antagonists in infected red cells, primary screen, cell-based, P. falciparum Indochina, OD700, 2 h (AID 1155);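 further: lysis reports solute entry through the parasite surface anion channel PSAC; channel blockers reduce lysis of infected cells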; conditions: P. falciparum Indochina infected erythrocytes, osmotic lysis OD700; higher = more signal, called active from +8 up or from −8 down
[15] = osmotic lysis modulators in infected erythrocytes, primary screen, PSAC antagonist project, cell-based, P. falciparum Indochina, OD700, 3 h (AID 1156); conditions: higher = more signal, called active from +8 up or from −8 down
[16] = PSAC antagonists in infected red cells, primary screen, cell-based, P. falciparum Indochina, OD700, 18 h (AID 1157); conditions: P. falciparum Indochina infected erythrocytes, osmotic lysis OD700, 18 h; higher = more signal, called active from +8 up or from −8 down
[17] = modulators of S6 phosphorylation in cells, primary screen, cell-based, A549, cytoblot, luminescence, serum-stimulated (AID 1158); conditions: A549 phospho-S6 cytoblot, 5 h, higher = more signal;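 further: serum-stimulated A549 lung adenocarcinoma cells; signal is phosphorylated S6 detected by cytoblot immunostaining with HRP secondary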
[18] = biological target: NADPH oxidase 2 (Homo sapiens) (UniProt P04839); assay: NOX2-dependent H2O2 signal modulators, primary screen, NOX inhibitor project, cell-based, HEK293-NOX2, PMA-stimulated, Amplex Red fluorescence (AID 1159); conditions: 45 min, higher = more signal, called active from +8 up or from −8 down; further: test concentration not given here
Chain of NADPH oxidase 2 (Homo sapiens) (P04839 whole entry, looked up): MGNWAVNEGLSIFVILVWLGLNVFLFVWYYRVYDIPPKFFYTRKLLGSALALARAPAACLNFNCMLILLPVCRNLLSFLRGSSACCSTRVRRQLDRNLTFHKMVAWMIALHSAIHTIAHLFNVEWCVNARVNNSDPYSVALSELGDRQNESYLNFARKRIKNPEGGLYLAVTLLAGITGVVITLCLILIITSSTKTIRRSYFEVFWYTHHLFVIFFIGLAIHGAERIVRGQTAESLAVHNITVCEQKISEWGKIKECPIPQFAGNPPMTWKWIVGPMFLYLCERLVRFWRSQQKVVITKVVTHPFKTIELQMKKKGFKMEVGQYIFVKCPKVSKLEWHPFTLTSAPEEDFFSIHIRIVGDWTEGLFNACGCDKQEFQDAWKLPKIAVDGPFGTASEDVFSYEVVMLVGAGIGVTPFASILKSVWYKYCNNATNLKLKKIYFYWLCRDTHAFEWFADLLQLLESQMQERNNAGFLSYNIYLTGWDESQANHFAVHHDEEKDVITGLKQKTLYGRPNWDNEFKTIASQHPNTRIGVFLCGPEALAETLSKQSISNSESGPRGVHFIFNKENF

[19] = biological target: NADPH oxidase 4 (Homo sapiens) (UniProt Q9NPH5); assay: NOX4-dependent H2O2 signal modulators, primary screen, NOX inhibitor project, cell-based, HEK293-NOX4, tetracycline-induced, Amplex Red fluorescence (AID 1160); conditions: 45 min, higher = more signal, called active from +8 up or from −8 down
Chain of NADPH oxidase 4 (Homo sapiens) (Q9NPH5 whole entry, looked up): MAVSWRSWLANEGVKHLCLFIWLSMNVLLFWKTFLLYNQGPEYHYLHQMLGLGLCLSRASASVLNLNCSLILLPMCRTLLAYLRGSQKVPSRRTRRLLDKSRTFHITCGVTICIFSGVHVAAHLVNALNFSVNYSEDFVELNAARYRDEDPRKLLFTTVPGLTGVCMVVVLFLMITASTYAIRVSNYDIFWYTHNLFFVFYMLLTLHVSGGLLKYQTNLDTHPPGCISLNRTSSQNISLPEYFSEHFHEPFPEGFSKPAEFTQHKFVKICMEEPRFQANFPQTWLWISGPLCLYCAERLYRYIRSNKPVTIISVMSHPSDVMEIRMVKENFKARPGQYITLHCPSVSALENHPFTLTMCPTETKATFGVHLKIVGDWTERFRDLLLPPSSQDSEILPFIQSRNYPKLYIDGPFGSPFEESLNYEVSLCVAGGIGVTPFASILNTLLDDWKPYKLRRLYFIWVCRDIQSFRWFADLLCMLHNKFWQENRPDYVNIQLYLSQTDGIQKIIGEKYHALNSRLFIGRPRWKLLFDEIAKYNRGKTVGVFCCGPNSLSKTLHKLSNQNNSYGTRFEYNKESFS

[20] = biological target: NADPH oxidase 5 (Homo sapiens) (UniProt Q96PH1); assay: NOX5-dependent H2O2 signal modulators, primary screen, NOX inhibitor project, cell-based, HEK293-NOX5, Amplex Red fluorescence (AID 1161); conditions: HEK293-NOX5, ionomycin, 45 min, higher = more signal
Chain of NADPH oxidase 5 (Homo sapiens) (Q96PH1 whole entry, looked up): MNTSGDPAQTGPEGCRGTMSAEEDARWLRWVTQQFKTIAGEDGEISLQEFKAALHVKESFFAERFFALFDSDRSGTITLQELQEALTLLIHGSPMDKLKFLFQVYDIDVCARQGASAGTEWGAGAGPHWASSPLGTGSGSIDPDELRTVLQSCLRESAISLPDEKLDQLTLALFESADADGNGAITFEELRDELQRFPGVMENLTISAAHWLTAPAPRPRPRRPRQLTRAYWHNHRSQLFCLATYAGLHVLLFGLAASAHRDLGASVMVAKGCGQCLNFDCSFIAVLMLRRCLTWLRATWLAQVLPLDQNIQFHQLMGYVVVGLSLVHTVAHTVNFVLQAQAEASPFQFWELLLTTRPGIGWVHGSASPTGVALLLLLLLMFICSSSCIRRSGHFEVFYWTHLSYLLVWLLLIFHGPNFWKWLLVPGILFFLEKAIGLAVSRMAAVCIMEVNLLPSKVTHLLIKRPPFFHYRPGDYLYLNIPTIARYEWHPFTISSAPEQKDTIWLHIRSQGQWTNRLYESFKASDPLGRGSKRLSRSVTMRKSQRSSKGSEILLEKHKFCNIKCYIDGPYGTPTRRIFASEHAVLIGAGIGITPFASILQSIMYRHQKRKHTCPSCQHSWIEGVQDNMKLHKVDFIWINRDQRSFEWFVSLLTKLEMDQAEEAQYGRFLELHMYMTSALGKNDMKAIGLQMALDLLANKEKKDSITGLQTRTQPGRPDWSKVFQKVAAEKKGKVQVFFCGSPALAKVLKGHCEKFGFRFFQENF

Cc1ccc(S(=O)(=O)N[C@@H]2COC(=O)CC=C[C@@H](C)[C@@H]3C=C[C@H](O)[C@@H](COC(=O)CC=C[C@H]2C)O3)cc1
composite z-score [1]: -0.0379 and -0.0821 | z-score [2]: -0.0259 (inactive) and -3.11 (inactive) | z-score [3]: -0.356 (inactive) and -2.59 (inactive) | z-score [4]: -0.384 (inactive) and -0.478 (inactive) | z-score [5]: -0.419 (inactive) and -0.201 (inactive) | composite z-score [6]: -0.298 and 0.657 | composite z-score [7]: -0.111 and -0.157 | composite z-score (Torsin-1A (Homo sapiens) [8]): 0.815 and 0.176 | composite z-score (Torsin-1A (Homo sapiens) [9]): 0.665 and 0.263 | composite z-score [10]: 1.43 and 0.631 | z-score [11]: -0.134 (inactive) and -0.835 (inactive) | composite z-score [12]: -0.217 and 0.0658 | z-score [13]: -0.178 (inactive) and -0.723 (inactive) | z-score [14]: -0.377 (inactive) and -1.3 (inactive) | z-score [15]: -0.603 (inactive) and 1.03 (inactive) | z-score [16]: 0.035 (inactive) and -1.47 (inactive) | z-score [17]: 0.116 and 1.08 | z-score [18]: -2.15 (inactive) and -1.22 (inactive) | z-score [19]: 0.427 (inactive) and -1.36 (inactive) | z-score [20]: 0.353 and -2.6

CC(C)OC(=O)C=C1C[C@@H](c2cccc(C(F)(F)F)c2)O[C@@H](c2cccc(C(F)(F)F)c2)O1
composite z-score [1]: 0.0895 and -0.51 | z-score [2]: -0.53 (inactive) and -2.72 (inactive) | z-score [3]: -0.539 (inactive) and 0.216 (inactive) | z-score [4]: -0.284 (inactive) and 0.379 (inactive) | z-score [5]: -0.126 (inactive) and 1.11 (inactive) | composite z-score [6]: 0.0863 and 0.0717 | composite z-score [7]: -0.0313 and -0.2 | composite z-score (Torsin-1A (Homo sapiens) [8]): 0.704 and 2.6 | composite z-score (Torsin-1A (Homo sapiens) [9]): 1.17 and 0.366 | composite z-score [10]: -0.0088 and -0.758 | z-score [11]: -0.599 (inactive) and -0.778 (inactive) | composite z-score [12]: -0.0518 and -0.371 | z-score [13]: 2.3 (inactive) | z-score [14]: 0.707 (inactive) and 1.02 (inactive) | z-score [15]: 0.192 (inactive) and -0.365 (inactive) | z-score [16]: 0.613 (inactive) and 0.561 (inactive) | z-score [17]: 0.156 and -0.463 | z-score [18]: -0.112 (inactive) and 0.194 (inactive) | z-score [19]: -1.2 (inactive) and -0.65 (inactive) | z-score [20]: -1.3 and -0.324

C=C[C@H](C)[C@H](O)c1ccc(O)c2ccccc12
composite z-score [1]: -0.455 and 0.247 | z-score [2]: -1.69 (inactive) and 0.651 (inactive) | z-score [3]: -0.143 (inactive) and -0.287 (inactive) | z-score [4]: 0.833 (inactive) and 1.94 (inactive) | z-score [5]: 1.13 (inactive) and -0.456 (inactive) | composite z-score [6]: -0.663 and -0.935 | composite z-score [7]: -0.206 and -0.182 | composite z-score (Torsin-1A (Homo sapiens) [8]): -1.49 and -0.75 | composite z-score (Torsin-1A (Homo sapiens) [9]): -0.0641 and 0.204 | composite z-score [10]: 0.153 and 1.7 | z-score [11]: 2.14 (inactive) and 2.25 (inactive) | composite z-score [12]: -0.31 and -0.201 | z-score [13]: 0.656 (inactive) and 0.845 (inactive) | z-score [14]: -0.627 (inactive) and -0.531 (inactive) | z-score [15]: -0.984 (inactive) and -0.529 (inactive) | z-score [16]: -0.408 (inactive) and -1.21 (inactive) | z-score [17]: 1.13 and 0.885 | z-score [18]: -5.4 (inactive) and -5.09 (inactive) | z-score [19]: -0.841 (inactive) and -0.878 (inactive) | z-score [20]: 0.582 and 1.17

C=CCN(CCCC)C(=O)C1N(CCCCCCO)C(=O)C2C(C(=O)O)C3C=CC21O3 (stereo not given)
composite z-score [1]: -0.718 and -0.319 | z-score [2]: 0.427 (inactive) and 0.424 (inactive) | z-score [3]: 0.759 (inactive) and 2.36 (inactive) | z-score [4]: 0.0645 (inactive) and -0.769 (inactive) | z-score [5]: 0.149 (inactive) and 0.147 (inactive) | composite z-score [6]: -1.46 and -1.12 | composite z-score [7]: -0.35 and -0.312 | composite z-score (Torsin-1A (Homo sapiens) [8]): 1.31 and -1.36 | composite z-score (Torsin-1A (Homo sapiens) [9]): -2.04 and -2.49 | composite z-score [10]: -1.18 and -1.43 | z-score [11]: -0.91 (inactive) and -0.81 (inactive) | composite z-score [12]: -0.31 and -0.101 | z-score [13]: 0.153 (inactive) and -0.368 (inactive) | z-score [14]: -0.0395 (inactive) and 0.354 (inactive) | z-score [15]: -0.661 (inactive) and -0.802 (inactive) | z-score [16]: -0.11 (inactive) and -0.0605 (inactive) | z-score [17]: -0.686 and -0.762 | z-score [18]: 0.634 (inactive) and 0.835 (inactive) | z-score [19]: -0.159 (inactive) and -0.18 (inactive) | z-score [20]: 0.75 and 1.01

C=CCN(CCCC)C(=O)C1N(c2ccc(CCO)cc2)C(=O)C2C(C(=O)O)C3C=CC21O3 (stereo not given)
composite z-score [1]: -0.612 and -0.135 | z-score [2]: -0.544 (inactive) and -0.336 (inactive) | z-score [3]: -0.353 (inactive) and -1.38 (inactive) | z-score [4]: -0.224 (inactive) and 0.0524 (inactive) | z-score [5]: -0.153 (inactive) and 0.323 (inactive) | composite z-score [6]: -1.29 and -2.12 | composite z-score [7]: -0.389 and -0.409 | composite z-score (Torsin-1A (Homo sapiens) [8]): -2.4 and -3.13 | composite z-score (Torsin-1A (Homo sapiens) [9]): -1.86 and -3.82 | composite z-score [10]: -1.43 and -2.14 | z-score [11]: 0.516 (inactive) and 1.32 (inactive) | composite z-score [12]: -0.103 and 0.778 | z-score [13]: -0.245 (inactive) and 0.903 (inactive) | z-score [14]: -0.186 (inactive) and -0.13 (inactive) | z-score [15]: -0.874 (inactive) and -0.244 (inactive) | z-score [16]: 0.113 (inactive) and -0.183 (inactive) | z-score [17]: 0.799 and -0.202 | z-score [18]: -0.212 (inactive) and 1.49 (inactive) | z-score [19]: 0.0383 (inactive) and -1.09 (inactive) | z-score [20]: -0.437 and 0.534

CC(CO)N1C(=O)[C@@H]2C3C(=O)OCCC=C[C@H]3OC23C=CCN(CCN2CCOCC2)C(=O)[C@@H]13 (stereo not given in full)
composite z-score [1]: -0.0538 and 0.351 | z-score [2]: -0.0826 (inactive) and 0.0065 (inactive) | z-score [3]: 0.129 (inactive) and 0.971 (inactive) | z-score [4]: 0.317 (inactive) and -0.492 (inactive) | z-score [5]: 0.643 (inactive) and 0.22 (inactive) | composite z-score [6]: -0.0427 and 1.12 | composite z-score [7]: -0.0719 and 0.0053 | composite z-score (Torsin-1A (Homo sapiens) [8]): -0.674 and 0.148 | composite z-score (Torsin-1A (Homo sapiens) [9]): -0.198 and 0.276 | composite z-score [10]: 0.521 and 0.746 | z-score [11]: -0.671 (inactive) and -0.55 (inactive) | composite z-score [12]: -0.181 and 0.476 | z-score [13]: 0.0695 (inactive) and 6.53 (inactive) | z-score [14]: 0.573 (inactive) and 1.15 (inactive) | z-score [15]: 0.727 (inactive) and 0.906 (inactive) | z-score [16]: 0.138 (inactive) and 0.21 (inactive) | z-score [17]: -0.38 and -0.0957 | z-score [18]: 1.08 (inactive) and 1 (inactive) | z-score [19]: 0.376 (inactive) and 0.0486 (inactive) | z-score [20]: 1.25 and 2.04
